This is part of a sample that, as a whole, favours compounds with a hit. Of some 79,000 tested, about 15% had one in any assay. Calls of active or inactive are those of the source. No stated cut-off is given here; in the data, active means growth inhibition above about 70%; inactive means the rest.
Test: NCI Yeast Anticancer Drug Screen. Data for the bub3 strain (AID 167)
Conditions: S. cerevisiae bub3 mutant strain, at 3.7 µM, active compounds read high
In short: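 Growth of a checkpoint-deficient yeast mutant is measured after compound exposure. Values represent inhibition relative to vehicle.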

SMILES | growth inhibition
CC(CN(C)C)C(=O)/C=C/c1ccc(Cl)c(Cl)c1 (stereo unspecified) | 5% (inactive)
CCCCCCNCCCNc1c2cc(OC)ccc2nc2cccc([N+](=O)[O-])c12 | -13% (inactive)
NC(=S)N1N=C2c3ccccc3CC[C@H]2[C@@H]1c1ccc(Cl)cc1 | 9% (inactive)
C/C(=N/NC(=S)Nc1ccccc1C)c1ccccn1 | 1% (inactive)
O=C1/C(=C/c2ccc(Cl)c(Cl)c2)CNC/C1=C\c1ccc(Cl)c(Cl)c1 | -9% (inactive)
CC(C)OP(=O)(OC(C)C)C(=NCCO)NNc1ccc([N+](=O)[O-])cc1 | 22% (inactive)
N#CCC(=O)N/N=C(\c1ccccc1)C(c1ccccc1)C1(O)C(=O)Nc2c(Cl)ccc(Cl)c21 (stereo unspecified) | 5% (inactive)
CC(C)(CN1CCCCC1)C(=O)CC(SCCS(=O)(=O)O)c1ccccc1 (stereo unspecified) | -6% (inactive)
COC1=CCC23C(=O)C=CC(=O)C2(C1)C(=O)c1ccccc1C3=O (stereo unspecified) | -38% (inactive)
CCCCN(CCCC)c1ccc(N=Nc2ccc(S(=O)(=O)O)cc2)cc1 | 55% (inactive)
c1ccc2nc3c(nc2c1)sc1ccccc13 | 11% (inactive)
O=C1c2ccccc2-c2ccc(N=Cc3ccccc3)cc21 | -3% (inactive)
CNC(=S)N/N=C(/C)CCC/C(C)=N/NC(=S)NC | 62% (inactive)
Nc1ccc(/C=C/c2ccc3cccnc3c2)cc1 | 23% (inactive)
COc1ccc2c3c1OC(C)C31CC(=O)CCC1CC2 (stereo unspecified) | -3% (inactive)
CCOC(=O)Nc1ccc(C)c(NC(=O)OCC)c1 | 8% (inactive)
CCN(CC)CCNc1ccc2nc(C)n3c4ccc(OC)cc4c(=O)c1c23 | 2% (inactive)
C[N+](C)([O-])CCCNc1c2ccccc2nc2cccc([N+](=O)[O-])c12 | -14% (inactive)

SMILES | growth inhibition
O=C(c1cc(=O)c2ccc(O)cc2o1)c1ccc(Cl)cc1Cl | -11% (inactive)
CCCNC(=O)OCc1c(COC(=O)NCCC)c(-c2ccc(Cl)c(Cl)c2)n2c1CCC2 | -47% (inactive)
O=C(Cc1ccccc1)NN1C(=O)C(Cl)C1c1cc(Br)cc(Br)c1O (stereo unspecified) | 12% (inactive)
CCOC(=O)C(Cc1c2ccccc2cc2ccccc12)(NC(C)=O)C(=O)OCC | 1% (inactive)
O=[N+]([O-])/C=C/c1cc2ccc3ccccc3c2[nH]1 | 28% (inactive)
Fc1ccc(Nc2ccc3ccccc3c2)cc1 | -7% (inactive)
O=S1(=O)CCC2=CC(C(F)(F)F)=CC(C(F)(F)F)=CN21 | 52% (inactive)
O=C(Cc1ccccc1)NNc1nc(NNC(=O)c2ccncc2)nc(Nc2ccc([N+](=O)[O-])cc2)n1 | -4% (inactive)
CCCCS/C(=C(/C#N)C(N)=O)c1cc2c([nH]1)CCCC2 | -36% (inactive)
O=C(O)c1ccccc1C(=O)OC1CCc2ccccc2C1 (stereo unspecified) | -10% (inactive)
CCOC(=O)/C(=C\c1cccc(C)c1)C(C)=O | 14% (inactive)
NC(=S)N/N=C1\c2ccccc2CCC1CCC1(O)CCc2ccccc2C1=O (stereo unspecified) | 13% (inactive)
Cc1cccc2c(Cl)c3cccc(C)c3nc12 | 6% (inactive)
CC(C)OC(=O)NNc1c(Cl)cc(Cl)cc1Cl | 38% (inactive)
Nc1ccc2c(c1)C(=O)c1c(F)cccc1-2 | -4% (inactive)
N#CSCC1COc2ccccc2O1 (stereo unspecified) | -11% (inactive)
Cc1ccc(S(=O)(=O)NC(=O)C2C(=O)CC3(CCCCC3)CC2=O)cc1 | 23% (inactive)
CC1=NN(C(=O)c2ccccc2O)C(=O)/C1=C/c1ccco1 | 52% (inactive)

Reference: PubChem BioAssay (NCI)
